The campaign covered roughly 330,000 compounds. About 1,400 (0.42%) were called active. The list comes from a sample in which actives are over-represented; it also holds similar structures and randomly drawn compounds. A number with no mark means an inactive call.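 The calls were made as follows: active = at least 40% inhibition at 20 µM here, with at most 30% in a related deaminase screen; inactive = the rest.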

DNA dC->dU-editing enzyme APOBEC-3A (Homo sapiens), sequence (P31941 whole entry, looked up): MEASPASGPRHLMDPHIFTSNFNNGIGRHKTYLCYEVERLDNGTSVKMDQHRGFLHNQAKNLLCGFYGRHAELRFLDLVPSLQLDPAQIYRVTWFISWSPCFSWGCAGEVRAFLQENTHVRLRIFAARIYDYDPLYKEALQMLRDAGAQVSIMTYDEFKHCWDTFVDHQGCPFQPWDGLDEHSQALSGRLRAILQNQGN

This experiment concerns the target DNA dC->dU-editing enzyme APOBEC-3A (Homo sapiens) (UniProt P31941). The experiment is described as follows: APOBEC3A ssDNA deaminase inhibitors, primary screen, selectivity assay for APOBEC3G inhibitor project, biochemical, FAM/TAMRA oligo cleavage fluorescence (AID 493011).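 Also: plate controls were A3A with DMSO for no effect and wells lacking A3A enzyme for full effect.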 Conditions: recombinant A3A, FAM/TAMRA ssDNA deamination fluorescence; at 20 µM; hits give high values.
With `COc1ccc(N2C(=O)CC(Nc3ccc(F)cc3)C2=O)c([N+](=O)[O-])c1` (stereo not given), the inhibition is -1.69%. Under `CC[C@]1(C(=O)OC)[C@H]2C(=O)N(C)C(=O)[C@H]2[C@H]2CN(C)C(=NCc3ccccc3)N21` stands 2.1%; under `CS(=O)(=O)c1ccc2c(c1)SC1=NC(=O)/C(=C/c3ccco3)C(=N)N12`, 41.6% (active); under `O=C(CN(CC1CCCO1)C(=O)CNS(=O)(=O)c1ccccc1)NCc1ccccc1` (stereo not given), -2.59%. `CCS(=O)(=O)c1ccc2c(c1)N(S(=O)(=O)c1ccccc1)CC(C(=O)O)O2` (stereo not given): the inhibition was 1.33%.

Turning to `CCC(=O)N(CCc1ccccc1)Cc1cc2cc(C)ccc2[nH]c1=O`, the inhibition was -6.3%. In the case of `CC1CCCCC1NC(=O)CSc1nnc(N)s1` (stereo not given) it was -0.077%; in that of `COc1ccc(Br)cc1CN(C)C(=O)C1CC(=O)N(C2CCCC2)C1` (stereo not given), 43.5% (active).

As for `COc1ccc(CCNC(=O)c2cc3sccc3n2C)cc1OC`, the inhibition is 5.91%. Under `Cc1csc(SCC(=O)Nc2sccc2C#N)n1` stands 67.3% (active).

`N#Cc1ccsc1NC(=O)CN1CCN(S(=O)(=O)c2cc(Cl)ccc2Cl)CC1`: the inhibition was 40.6% (active).

Take `CC1=NN(C(=O)CCc2ccccc2O)C(O)(C(F)(F)F)C1` (stereo not given): the inhibition is 54.8% (active). In the case of `CCCc1cc(=O)[nH]c(SCc2ccc(C#N)cc2)n1` it was -3.79%; in that of `CC(=O)c1c(C)n(-c2ccc(N(C)C)cc2)c2ccc(OCC(N)=O)cc12`, -1.38%. Under `Nc1ccc(C(=O)NCc2ccccc2)cc1` stands 5.23%.

Regarding `Cc1c(C)c2ccc(OCC(=O)N3CCN(c4cccc(Cl)c4)CC3)cc2oc1=O`, the inhibition was 2.08%. Under `COC(=O)C1=C(C)N(C)C(=S)NC1c1ccccc1` (stereo not given) stands -2.13%; under `Cc1snc(SCc2c(F)cccc2Cl)c1C#N`, 44.2% (active).

Take `COCCCn1c(SCC(=O)Nc2ccccc2)nnc1-c1ccncc1`: the inhibition is 0.275%. With `CC(=O)c1ccc(N=C2SCCCN2C(=O)C2CCCCC2)cc1`, the inhibition is 4.36%. In the case of `CC(/C=C/c1ccco1)=N/NC(=O)C1COc2ccccc2O1` (stereo not given) it was -6.53%; in that of `NS(=O)(=O)c1ccc(CNC(=O)c2cccc(Oc3ccccc3)c2)cc1`, -0.736%. Under `CC(C)c1c(O)nc(SCCOc2ccc(Cl)cc2)[nH]c1=O` stands -2.86%; under `COc1ccc2[nH]c(=O)c(-c3noc(-c4ccc(F)cc4)n3)cc2c1`, 70.7% (active); under `COc1ccccc1CNC(=O)C1CCN(S(C)(=O)=O)CC1`, 3.64%. With `CC(=O)Nc1ccc(S(=O)(=O)Oc2ccc(/C=N/N=C3/NC(=O)C(CC(=O)O)S3)cc2)cc1` (stereo not given), the inhibition was -1.33%. In the case of `O=C(COC(=O)c1ncc(Cl)c(Cl)c1Cl)NNC(=O)c1ccccc1` it was 2.14%; in that of `CCOc1ccc(C)cc1S(=O)(=O)NC1CCCCCC1`, 0.216%; in that of `CC(C)c1ccc(/C=C2\NC(=O)NC2=O)cc1`, 82.8% (active). Regarding `O=C(O)C(F)(F)C(NCc1ccccc1)c1ccccc1` (stereo not given), the inhibition is -9.23%. For `CCOC(=O)c1ccc(NC(=O)Cn2cnc3cc(C)c(C)cc32)cc1`, the inhibition is 3.16%.

Consider `CC1CN(C2CCN(C(=O)COc3ccccc3)CC2)CC(C)O1` (stereo not given), for which the inhibition is -6.23%. In the case of `CC(C)Cc1ccc(C(C)C(=N)N)cc1` (stereo not given) it was 2.27%; in that of `CCN(Cc1ccccc1)C(=O)CN1C(=S)NC(C)(C)CC1C` (stereo not given), -4.37%; in that of `Cc1c(NC(=O)C(C)Oc2cccc(Cl)c2)c(=O)n(-c2ccccc2)n1C` (stereo not given), 2.72%. In the case of `CCCCNC(=O)CSc1nc2ccc(NC(=O)CSc3nnc(N)s3)cc2s1` it was 75.7% (active); in that of `COc1c(C(=O)N2CCCC2)ccc2ccccc12`, 1.55%; in that of `Cc1ccccc1NC(=O)CN1C(=O)N/C(=C\c2cccn2-c2cccc(C(=O)O)c2)C1=O`, 93.1%. Consider `CCCCNC(=O)N1CCCC(N(C)CCc2ccc(OC)c(OC)c2)C1` (stereo not given), for which the inhibition was -3.11%. Consider `CC(=O)NNc1cc(=O)c2c(=O)n(C)c(=O)n(C)c2[nH]1`, for which the inhibition was 2.94%. In the case of `CCN1C(=NCc2ccc(OC)cc2)N[C@@H](CCc2ccccc2)[C@H](C(=O)NCc2ccc(OC)cc2)[C@H]1C` it was 49.6% (active). In the case of `COc1ccc(C(=O)NNc2cc(C)nc(NNC(=O)c3ccc(OC)cc3)n2)cc1` it was 1.15%; in that of `COc1ccc2[nH]c(=O)c(CNc3ccc(C)c(C)c3)cc2c1`, 0.515%. As to `CC(=O)NCc1ccc(-c2csc(NC(=O)CCCc3nc4ccccc4c(=O)[nH]3)n2)cc1`, the inhibition was 4.49%. In the case of `CC(O)C(NS(=O)(=O)c1ccc(Cl)cc1)C(=O)OCc1cc([N+](=O)[O-])cc2c1OCOC2` (stereo not given) it was -3.62%; in that of `C/C(=N\NC(=O)c1cc(-c2ccc(O)cc2)nc2ccccc12)c1cccnc1`, -0.382%. Turning to `CC(=O)Nc1ccc(NC(=O)CSc2nnc(C3CC3)n2-c2ccccc2)cc1`, the inhibition is 10.5%. Under `O=C(CSc1nc2ccccc2c(=O)[nH]1)Nc1nc(-c2ccc(Br)cc2)cs1` stands 44.5% (active); under `N#Cc1ccccc1CN1C(=O)S/C(=C/c2cccn2-c2cccc(C(=O)O)c2)C1=O`, 74.4% (active); under `CCOc1ccc(C(=O)NCC(=O)N2CCCCCCC2)cc1OCC`, -0.114%. On to `COc1cc(/C=N/NC(=S)Nc2cccnc2)cc(OC)c1O`, for which the inhibition is -4.38%.

`O=[N+]([O-])c1ccc(N2CCN(CC(O)COc3ccccc3)CC2)cc1` (stereo not given): the inhibition is 0.14%. In the case of `COc1ccc(CCNC(=O)COC(=O)c2cnc(Cl)c(Cl)c2)cc1` it was 4.13%; in that of `CCC(=O)Nc1ccc(Nc2nc(Cl)nc(Nc3ccc(NC(=O)CC)cc3)n2)cc1`, -1.91%. Under `CCOc1ccc(Nc2nc(Cc3nnc(SCC(=O)NC4CCCC4)n3C)cs2)cc1` stands -3.45%; under `O=C(NC1(C(F)(F)F)NC(=O)N(Cc2cccnc2)C1=O)c1ccccc1Cl` (stereo not given), 0.863%. In the case of `COc1ccc(CCNC(=O)COC(=O)/C=C/c2cccs2)cc1OC` it was 48.9% (active); in that of `COc1ccc(C2C3=C(OC(C)=O)c4ccccc4C3=Nc3c2c(=O)n(C)c(=O)n3C)cc1` (stereo not given), -1.29%.

Consider `Cc1cnc(C(=O)OCC(=O)NCCCc2ccccc2)cn1`, for which the inhibition is -5.14%. In the case of `CC1(C)CC(N2CCN(C(c3ccccc3)c3ccccc3)CC2)=CC(=[N+]2CCCCC2)C1` it was 57.4% (active). Take `CCOc1ccc(C2C3=C(CCCC3=O)N(CC(=O)O)C3=C2C(=O)CCC3)cc1`: the inhibition is 5.98%. Under `CCCN1C2=C(C(=O)CCC2)C(c2ccc(O)c(Br)c2)C2=C1CCCC2=O` stands 68.9% (active). In the case of `O=C(NCCCn1ccnc1)c1cc(Br)c(Br)s1` it was -1.2%; in that of `Cc1cc(=O)[nH]c(SCc2cc(Cl)ccc2OC(F)F)n1`, -4.15%.

`O=[N+]([O-])c1cc(S(=O)(=O)N2CCCC2)ccc1NN=C1CCCC1`: the inhibition was -1.16%.

On to `C=CC1=C(C(=O)O)N2C(=O)[C@@H](NC(=O)/C(=N\OCC(=O)O)c3csc(N)n3)[C@H]2SC1`, for which the inhibition is 13.4%.

With `COc1ccccc1CN1CCN(C(c2ccccc2)c2ccccc2)CC1`, the inhibition is -1.76%. As to `COc1ccc(NC(=O)C(NC(C)=O)C(=O)NCc2ccccc2Cl)cc1` (stereo not given), the inhibition is -1.84%. Under `C[N+](C)(CCCCCC[N+](C)(C)CCCN1C(=O)c2cccc3cccc(c23)C1=O)CCCN1C(=O)c2cccc3cccc(c23)C1=O` stands 46% (active); under `COCCn1c(SCC(=O)N2CCCCCC2)nc2c(c1=O)SCC2`, -5.21%. For the molecule `COc1ccccc1NC(=O)Nc1nnc(Cc2ccc(F)cc2)s1`, the inhibition was 0.132%.

For the molecule `Cc1nn2c(c1-c1ccccc1)N=C(c1ccco1)CC2c1ccccc1` (stereo not given), the inhibition was 0.496%.

For `Cc1ccc(NC(=O)COc2coc(CN3CCc4ccccc4C3)cc2=O)cc1Cl`, the inhibition is -2.19%. On to `CCN(CC)CCNCC(=O)Nc1ccc(Oc2ccccc2)cc1`, for which the inhibition was -4.52%.

For the molecule `COc1cc(C(=O)OCC(=O)NC(C)CCc2ccccc2)cc(OC)c1OC` (stereo not given), the inhibition was -4.8%. Under `CC1=NN(C(=O)CCCc2ccccc2)C(O)(C(F)(F)F)C1` (stereo not given) stands -5.39%. As to `COC(=O)c1ccc(NC(=O)CSc2nnc(Cc3cccn3C)n2-c2ccc(F)cc2)cc1`, the inhibition is -0.405%. As to `C/C(N)=C(/C#N)C(=O)COC(=O)C1CCN(C(=O)c2ccc(Cl)cc2)CC1`, the inhibition is -0.831%. On to `O=c1c2ccccc2c(-c2ccccc2)nn1-c1ccccn1`, for which the inhibition is 0.978%. Turning to `COc1ccccc1N(C)S(=O)(=O)c1ccc(Cl)c(C(=O)N2CCC(C(N)=O)CC2)c1`, the inhibition is 1.46%. In the case of `COc1ccc(C)cc1NC(=O)c1[nH]c(C)c(C(C)=O)c1C` it was -4.64%. In the case of `Cc1ccccc1C1=N/C(=C/c2cccnc2)C(=O)O1` it was -1.12%. Turning to `O=C1N/C(=C/c2cccn2-c2ccccc2)C(=O)N1c1cccc(Cl)c1`, the inhibition was 0.178%. As for `Cc1cc2c(cc1C)[n+](C)cn2CC(O)COCC1CC=CCC1` (stereo not given), the inhibition is 46.1% (active).

On to `O=C(CNC(=O)c1ccc(Br)o1)Nc1ccccc1`, for which the inhibition was -8.36%.

Regarding `C[N+]1(CC(O)COc2ccccc2)CCN(C(=O)c2ccc([N+](=O)[O-])cc2)CC1` (stereo not given), the inhibition is 67.8% (active). `Cc1ccc(S(=O)(=O)N2CCCCC2)cc1C(=O)N(C)CC(=O)Nc1cccc(F)c1`: the inhibition is 4.08%. In the case of `CCc1ccc(OCC(O)CN2CCN(CCO)CC2)cc1` (stereo not given) it was -7.28%.

Turning to `O=C(NNC(=O)c1cnccc1C(F)(F)F)c1ccc(Cl)cc1`, the inhibition was -3.45%. Under `O=C(c1ccc(S(=O)(=O)NCc2ccco2)cc1)N1CCN(c2ccccc2)CC1` stands -1.4%.

The record behind these values is PubChem BioAssay AID493011 (Sanford-Burnham Center for Chemical Genomics, 2011).
